# According to publication PMC7862700, “An all-to-all approach to the identification of sequence-specific readers for epigenetic DNA modifications on cytosine”:
# Experiments:
# Assay in all cases: DAPPL (digital affinity profiling via proximity ligation, sequencing); 10 mM Tris-HCl pH 7.5, 50 mM NaCl, 1 mM DTT, 4% glycerol, room temperature, 30 min; GST-TFs on glutathione beads, 16-mer random dsDNA library, 0.1% formaldehyde crosslink after washing; high values mean tight binding
# Conditions in all cases: protein: recombinant; tags: N-terminal GST; dsDNA, one strand shown
# FLI1 = target: T1, FLI1 (Homo sapiens, UniProt Q01543 1-452)
# T1 sequence: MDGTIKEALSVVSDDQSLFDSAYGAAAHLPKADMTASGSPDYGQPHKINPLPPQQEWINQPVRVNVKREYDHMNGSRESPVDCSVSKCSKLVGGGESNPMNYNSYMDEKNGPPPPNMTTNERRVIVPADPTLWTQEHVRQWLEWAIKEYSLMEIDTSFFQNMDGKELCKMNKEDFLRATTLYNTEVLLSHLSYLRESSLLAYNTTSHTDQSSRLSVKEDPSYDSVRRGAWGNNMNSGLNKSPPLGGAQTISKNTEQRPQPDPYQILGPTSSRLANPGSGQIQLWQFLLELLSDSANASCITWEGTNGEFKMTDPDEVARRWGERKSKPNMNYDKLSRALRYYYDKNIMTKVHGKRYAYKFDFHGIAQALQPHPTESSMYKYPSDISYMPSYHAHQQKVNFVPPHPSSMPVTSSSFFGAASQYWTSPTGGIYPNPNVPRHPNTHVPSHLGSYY
# Outline: (§1)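 Yeast served to express human transcription factors as GST fusions, which were then captured on glutathione beads and labelled with DNA barcodes. Pooled with a tag-only sample, they were incubated with 200 nmole of a 16-mer random double-stranded DNA library for 30 min at room temperature in Tris/NaCl/DTT/glycerol buffer, washed, crosslinked with 0.1% formaldehyde, ligated by proximity, amplified by PCR and sequenced. Dividing each hexamer's read frequency for a factor by its frequency for the tag-only sample gives the binding signal.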
# GABPA = target: T2, GABPA (Homo sapiens, UniProt Q06546 1-454)
# T2 sequence: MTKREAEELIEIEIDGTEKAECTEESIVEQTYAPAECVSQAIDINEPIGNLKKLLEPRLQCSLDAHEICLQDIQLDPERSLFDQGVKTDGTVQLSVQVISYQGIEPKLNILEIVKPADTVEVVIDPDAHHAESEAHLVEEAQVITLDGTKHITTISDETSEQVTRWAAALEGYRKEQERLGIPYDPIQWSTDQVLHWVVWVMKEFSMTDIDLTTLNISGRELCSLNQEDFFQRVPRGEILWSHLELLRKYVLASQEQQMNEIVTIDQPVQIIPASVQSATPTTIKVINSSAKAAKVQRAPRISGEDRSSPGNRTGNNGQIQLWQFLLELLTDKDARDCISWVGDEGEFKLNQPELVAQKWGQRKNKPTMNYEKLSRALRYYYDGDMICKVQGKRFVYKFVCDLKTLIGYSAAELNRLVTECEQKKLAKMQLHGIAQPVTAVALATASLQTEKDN
# Outline: as §1
# ERG = target: T3, ERG (Homo sapiens, UniProt P11308 1-479)
# T3 sequence: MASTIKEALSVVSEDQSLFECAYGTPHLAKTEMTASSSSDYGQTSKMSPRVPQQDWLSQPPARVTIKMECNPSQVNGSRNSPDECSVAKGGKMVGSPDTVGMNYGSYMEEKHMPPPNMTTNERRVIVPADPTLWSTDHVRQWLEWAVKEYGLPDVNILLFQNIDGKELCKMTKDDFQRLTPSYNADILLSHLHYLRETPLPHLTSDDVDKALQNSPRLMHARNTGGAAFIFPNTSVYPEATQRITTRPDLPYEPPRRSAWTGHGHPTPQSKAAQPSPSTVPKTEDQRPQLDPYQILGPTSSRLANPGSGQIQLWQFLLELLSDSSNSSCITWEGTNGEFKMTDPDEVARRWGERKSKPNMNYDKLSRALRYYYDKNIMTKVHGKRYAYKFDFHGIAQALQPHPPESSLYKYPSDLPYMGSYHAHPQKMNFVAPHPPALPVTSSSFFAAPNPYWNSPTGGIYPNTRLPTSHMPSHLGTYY
# Outline: as §1
# ELF1 = ELF1 (Homo sapiens, UniProt P32519 1-619)
# Outline: as §1
# EHF = target: T4, EHF (Homo sapiens, UniProt Q9NZC4 1-300)
# T4 sequence: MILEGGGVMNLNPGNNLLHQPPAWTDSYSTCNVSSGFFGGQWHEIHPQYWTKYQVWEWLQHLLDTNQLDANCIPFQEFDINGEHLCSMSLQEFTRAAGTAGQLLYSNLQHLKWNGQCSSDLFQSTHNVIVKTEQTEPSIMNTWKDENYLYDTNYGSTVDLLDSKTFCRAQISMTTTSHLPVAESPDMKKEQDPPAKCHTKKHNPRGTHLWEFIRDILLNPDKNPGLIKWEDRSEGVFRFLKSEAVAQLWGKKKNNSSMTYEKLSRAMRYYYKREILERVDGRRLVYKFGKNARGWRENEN
# Outline: as §1
# SPI1 = SPI1 (Homo sapiens, UniProt P17947 1-270)
# Outline: as §1
# SPIB = SPIB (Homo sapiens, UniProt Q01892 1-262)
# Outline: as §1
# ELK3 = target: T5, ELK3 (Homo sapiens, UniProt P41970 1-407)
# T5 sequence: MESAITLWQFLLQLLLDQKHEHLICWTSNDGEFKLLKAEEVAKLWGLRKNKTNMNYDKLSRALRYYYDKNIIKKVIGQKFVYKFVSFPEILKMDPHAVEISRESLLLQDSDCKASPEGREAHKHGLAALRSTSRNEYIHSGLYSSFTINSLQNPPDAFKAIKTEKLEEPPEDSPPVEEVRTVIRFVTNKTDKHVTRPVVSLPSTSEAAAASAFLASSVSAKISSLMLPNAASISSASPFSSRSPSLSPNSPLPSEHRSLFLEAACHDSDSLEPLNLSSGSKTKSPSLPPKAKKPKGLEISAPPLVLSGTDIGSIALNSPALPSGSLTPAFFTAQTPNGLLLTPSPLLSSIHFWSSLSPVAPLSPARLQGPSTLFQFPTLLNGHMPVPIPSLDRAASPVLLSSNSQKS
# Outline: as §1
# ELK1 = target: T6, ELK1 (Homo sapiens, UniProt P19419 1-428)
# T6 sequence: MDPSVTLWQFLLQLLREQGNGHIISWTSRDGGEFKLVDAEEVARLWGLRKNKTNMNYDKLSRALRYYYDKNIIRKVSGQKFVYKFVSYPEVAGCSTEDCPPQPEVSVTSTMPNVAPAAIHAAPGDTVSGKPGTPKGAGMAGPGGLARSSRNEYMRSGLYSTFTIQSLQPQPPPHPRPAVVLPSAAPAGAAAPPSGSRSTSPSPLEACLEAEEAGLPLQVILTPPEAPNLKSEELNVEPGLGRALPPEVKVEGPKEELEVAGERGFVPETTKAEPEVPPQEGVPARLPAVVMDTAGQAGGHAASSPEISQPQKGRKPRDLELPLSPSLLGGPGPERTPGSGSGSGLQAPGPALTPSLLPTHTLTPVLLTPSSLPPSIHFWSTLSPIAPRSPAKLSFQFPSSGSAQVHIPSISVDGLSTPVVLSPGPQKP
# Outline: as §1
# SPIB, sequence (Q01892 whole entry): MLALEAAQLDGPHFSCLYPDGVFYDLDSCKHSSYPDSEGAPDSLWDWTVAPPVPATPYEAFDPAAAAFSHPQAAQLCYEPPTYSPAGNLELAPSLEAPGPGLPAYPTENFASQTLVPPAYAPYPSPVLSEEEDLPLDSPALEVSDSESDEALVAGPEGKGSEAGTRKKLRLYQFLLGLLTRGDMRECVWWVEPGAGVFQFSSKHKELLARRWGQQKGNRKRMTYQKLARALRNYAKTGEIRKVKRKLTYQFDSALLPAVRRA
# ELF1, sequence (P32519 whole entry): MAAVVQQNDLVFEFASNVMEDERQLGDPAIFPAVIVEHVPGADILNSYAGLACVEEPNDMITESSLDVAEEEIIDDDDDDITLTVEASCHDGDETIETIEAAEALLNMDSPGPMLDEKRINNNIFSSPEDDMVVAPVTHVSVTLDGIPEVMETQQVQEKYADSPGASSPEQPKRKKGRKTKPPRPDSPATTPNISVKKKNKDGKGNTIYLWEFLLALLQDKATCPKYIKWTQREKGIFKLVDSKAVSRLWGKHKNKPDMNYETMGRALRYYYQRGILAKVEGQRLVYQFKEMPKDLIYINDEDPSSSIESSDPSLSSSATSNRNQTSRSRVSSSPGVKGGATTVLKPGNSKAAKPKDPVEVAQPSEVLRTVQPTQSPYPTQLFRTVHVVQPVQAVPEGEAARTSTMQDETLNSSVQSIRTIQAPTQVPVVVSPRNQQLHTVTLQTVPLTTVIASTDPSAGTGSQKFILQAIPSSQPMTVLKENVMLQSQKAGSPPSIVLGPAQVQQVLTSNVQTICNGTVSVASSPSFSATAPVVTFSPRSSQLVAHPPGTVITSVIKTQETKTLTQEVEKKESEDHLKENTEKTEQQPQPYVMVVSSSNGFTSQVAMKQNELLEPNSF
sequence,measurement,setting,value
CTCGGT,binding signal,FLI1,"1.12 fold enrichment (6-mer frequency, TF over GST control)"
same,binding signal,GABPA,"1.09 fold enrichment (6-mer frequency, TF over GST control)"
same,binding signal,ERG,"1.04 fold enrichment (6-mer frequency, TF over GST control)"
same,binding signal,ELF1,"1.17 fold enrichment (6-mer frequency, TF over GST control)"
same,binding signal,EHF,"1.07 fold enrichment (6-mer frequency, TF over GST control)"
same,binding signal,SPI1,"1.1 fold enrichment (6-mer frequency, TF over GST control)"
same,binding signal,SPIB,"1.21 fold enrichment (6-mer frequency, TF over GST control)"
TACTGG,binding signal,FLI1,"1.08 fold enrichment (6-mer frequency, TF over GST control)"
same,binding signal,GABPA,"1.19 fold enrichment (6-mer frequency, TF over GST control)"
same,binding signal,ERG,"1.13 fold enrichment (6-mer frequency, TF over GST control)"
same,binding signal,ELF1,"1.13 fold enrichment (6-mer frequency, TF over GST control)"
same,binding signal,SPI1,"1.08 fold enrichment (6-mer frequency, TF over GST control)"
same,binding signal,SPIB,"1.05 fold enrichment (6-mer frequency, TF over GST control)"
same,binding signal,ELK3,"1.07 fold enrichment (6-mer frequency, TF over GST control)"
TGGATT,binding signal,FLI1,"1.02 fold enrichment (6-mer frequency, TF over GST control)"
same,binding signal,ERG,"1.05 fold enrichment (6-mer frequency, TF over GST control)"
same,binding signal,SPI1,"1.02 fold enrichment (6-mer frequency, TF over GST control)"
same,binding signal,SPIB,"1.05 fold enrichment (6-mer frequency, TF over GST control)"
AAATCG,binding signal,FLI1,"1.03 fold enrichment (6-mer frequency, TF over GST control)"
same,binding signal,ELK1,"1.01 fold enrichment (6-mer frequency, TF over GST control)"
same,binding signal,ERG,"1.06 fold enrichment (6-mer frequency, TF over GST control)"
same,binding signal,EHF,"1.03 fold enrichment (6-mer frequency, TF over GST control)"
same,binding signal,SPI1,"1.01 fold enrichment (6-mer frequency, TF over GST control)"
same,binding signal,SPIB,"1.04 fold enrichment (6-mer frequency, TF over GST control)"
same,binding signal,ELK3,"1.04 fold enrichment (6-mer frequency, TF over GST control)"
CCTAGA,binding signal,FLI1,"1.04 fold enrichment (6-mer frequency, TF over GST control)"
same,binding signal,ELK1,"1.01 fold enrichment (6-mer frequency, TF over GST control)"
same,binding signal,ELF1,"1.02 fold enrichment (6-mer frequency, TF over GST control)"
CTGTAA,binding signal,FLI1,"1.06 fold enrichment (6-mer frequency, TF over GST control)"
same,binding signal,GABPA,"1.07 fold enrichment (6-mer frequency, TF over GST control)"
same,binding signal,ELF1,"1.12 fold enrichment (6-mer frequency, TF over GST control)"
same,binding signal,EHF,"1.09 fold enrichment (6-mer frequency, TF over GST control)"
same,binding signal,SPI1,"1.11 fold enrichment (6-mer frequency, TF over GST control)"
same,binding signal,SPIB,"1.04 fold enrichment (6-mer frequency, TF over GST control)"
same,binding signal,ELK3,"1.24 fold enrichment (6-mer frequency, TF over GST control)"
GGCTTA,binding signal,FLI1,"1.05 fold enrichment (6-mer frequency, TF over GST control)"
same,binding signal,GABPA,"1.17 fold enrichment (6-mer frequency, TF over GST control)"
same,binding signal,ERG,"1.04 fold enrichment (6-mer frequency, TF over GST control)"
same,binding signal,ELF1,"1.08 fold enrichment (6-mer frequency, TF over GST control)"
same,binding signal,EHF,"1.02 fold enrichment (6-mer frequency, TF over GST control)"
same,binding signal,SPI1,"1.02 fold enrichment (6-mer frequency, TF over GST control)"
same,binding signal,ELK3,"1.01 fold enrichment (6-mer frequency, TF over GST control)"
ATGCTG,binding signal,FLI1,"1.09 fold enrichment (6-mer frequency, TF over GST control)"
same,binding signal,GABPA,"1.07 fold enrichment (6-mer frequency, TF over GST control)"
same,binding signal,ELF1,"1.13 fold enrichment (6-mer frequency, TF over GST control)"
same,binding signal,EHF,"1.22 fold enrichment (6-mer frequency, TF over GST control)"
same,binding signal,SPI1,"1.07 fold enrichment (6-mer frequency, TF over GST control)"
same,binding signal,SPIB,"1.05 fold enrichment (6-mer frequency, TF over GST control)"
